Records with an inconclusive call do not appear. Calls of active or inactive are those of the source. Rule for the calls: active = hit-call score of the fitted dose curve at least 0.9, where 1 is the maximum; inconclusive = response in the unintended direction; inactive = score below 0.9.
System: not listed separately
Experiment: TOX21_p53_BLA_p2_viability: Viability Assessment in the Tox21 HCT-116 p53 Agonism Beta-lactamase Assay, Phase 2 (AID 2283591);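 note: compound exposure lasted 16 h at 37 °C; actives lower the ATP signal meaning cytotoxicity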
In short: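 HCT-116 p53-bla cells (4000/well) rested 5 h at 37C, then received compounds in DMSO (217-fold dilution) for 16 h at 37C, 5% CO2. After the CCF4 read, CellTiter-Glo was added; ATP luminescence was read after 30 min at room temperature.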

Molecule | outcome
C[C@@]12C(=O)OC(=O)[C@]1(C)C1CCC2O1 | inactive
CN(C)CCn1nnnc1SCC1=C(C(=O)O)N2C(=O)[C@@H](NC(=O)Cc3csc(N)n3)[C@H]2SC1 | inactive
COc1cc(NS(=O)(=O)c2ccc(N)cc2)ncn1 | inactive
CN(C)CCC(c1ccccc1)c1ccccn1 (stereo not drawn) | inactive
CC1=C(/C=C/C(C)=C/C=C/C(C)=C/C=C/C=C(C)/C=C/C=C(C)/C=C/C2=C(C)CCCC2(C)C)C(C)(C)CCC1 | inactive
OCCN1CCN(CCO)CC1 | inactive
C/C=C/C=C/CO | inactive
CC1CCC(NC(=O)N(CCCl)N=O)CC1 (stereo not drawn) | inactive
CC(=O)N[C@@H](CC(C)C)C(=O)O | inactive
Cc1cc(=O)oc2cc(O)cc(O)c12 | inactive
CCCCCCCC | inactive
CCOC(=O)c1c[nH]c2cc(OCC(C)C)c(OCC(C)C)cc2c1=O | inactive
CC(=O)Oc1cccc(C)c1 | inactive
CCC(=O)OC(=O)CC | inactive
O=C(O)CNC(=O)c1ccc([N+](=O)[O-])cc1 | inactive
CCC(=O)OC | inactive
O=[N+]([O-])c1ccccc1Nc1ccccc1 | inactive
NC(CSCC(=O)O)C(=O)O (stereo not drawn) | inactive
CCN(CC)c1cccc(O)c1 | inactive
CCCCCC=CCC1CC(=O)OC1=O (stereo not drawn) | inactive

Molecule | outcome
CC1CCc2cc(F)cc3c(=O)c(C(=O)O)cn1c23 (stereo not drawn) | inactive
CCOC(=O)COc1ccc2c(C)c(CCN(CC)CC)c(=O)oc2c1 | inactive
CCCCC | inactive
CC=CC(=O)CC | inactive
H-RKDVY-OH | inactive
CO/N=C(\C(=O)N[C@@H]1C(=O)N2C(C(=O)O)=CCS[C@H]12)c1csc(N)n1 | inactive
C#CCN(C)CCCOc1ccc(Cl)cc1Cl | inactive
CC(C(=O)O)c1ccc2c(c1)[nH]c1ccc(Cl)cc12 (stereo not drawn) | inactive
C=CCn1cc[n+](C)c1 | inactive
C[S+](CC[C@H](N)C(=O)O)C[C@H]1O[C@@H](n2cnc3c(N)ncnc32)[C@H](O)[C@@H]1O (stereo partly drawn) | inactive
O=C(O)c1cc(O)c2c(c1)[C@H]([C@H]1c3cc(C(=O)O)cc(O)c3C(=O)c3c(O[C@@H]4O[C@H](CO)[C@@H](O)[C@H](O)[C@H]4O)cccc31)c1cccc(O[C@@H]3O[C@H](CO)[C@@H](O)[C@H](O)[C@H]3O)c1C2=O | inactive
CC(C)(C)OCC1CO1 (stereo not drawn) | inactive
N=C(N=C(N)N)N1CCOCC1 | inactive
c1coc(Cn2cccc2)c1 | inactive
NCCCNCCCCNC(=O)C(O)NC(=O)CCCCCCN=C(N)N (stereo not drawn) | inactive
C=C(C)C1CC=C(C)C(O)C1 (stereo not drawn) | inactive
CC(C)[C@@H](N)C(=O)O | inactive
CCC1OCC(COc2ccc(Oc3ccccc3)cc2)O1 (stereo not drawn) | inactive
CN1C(=O)CC(c2ccccc2)C1=O (stereo not drawn) | inactive

Target: Cellular tumor antigen p53 (Homo sapiens) (UniProt P04637)
Sequence (P04637 whole entry, looked up): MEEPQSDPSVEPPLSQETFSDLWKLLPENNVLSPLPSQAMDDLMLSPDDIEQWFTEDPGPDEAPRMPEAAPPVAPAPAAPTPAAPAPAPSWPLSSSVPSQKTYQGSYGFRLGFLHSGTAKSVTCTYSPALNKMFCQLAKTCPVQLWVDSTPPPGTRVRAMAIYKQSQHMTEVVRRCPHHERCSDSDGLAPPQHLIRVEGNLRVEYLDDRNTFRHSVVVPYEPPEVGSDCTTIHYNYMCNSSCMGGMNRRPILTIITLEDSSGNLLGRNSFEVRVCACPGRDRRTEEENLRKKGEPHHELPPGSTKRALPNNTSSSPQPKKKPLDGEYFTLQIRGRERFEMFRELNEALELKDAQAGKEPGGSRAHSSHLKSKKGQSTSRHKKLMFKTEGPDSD
Experiment: TOX21_p53_BLA_p2_ratio: Tox21 HCT-116 p53 Agonism Beta-lactamase Assay, Ratio, Phase 2 (AID 2283592)
In short: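 HCT116 cells carrying a p53-responsive beta-lactamase reporter were plated, incubated 5 h at 37C, then dosed with compounds in DMSO (217-fold dilution) for 16 h. CCF4-AM substrate was added for 2 h at room temperature; the 460/530 nm emission ratio gave gain-of-signal activity relative to DMSO.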

Molecule | AC50 | outcome
C[C@@]12C(=O)OC(=O)[C@]1(C)C1CCC2O1 | 0.446 µM (active) | –
CN(C)CCn1nnnc1SCC1=C(C(=O)O)N2C(=O)[C@@H](NC(=O)Cc3csc(N)n3)[C@H]2SC1 | – | inactive
COc1cc(NS(=O)(=O)c2ccc(N)cc2)ncn1 | – | inactive
CN(C)CCC(c1ccccc1)c1ccccn1 (stereo not drawn) | – | inactive
CC1=C(/C=C/C(C)=C/C=C/C(C)=C/C=C/C=C(C)/C=C/C=C(C)/C=C/C2=C(C)CCCC2(C)C)C(C)(C)CCC1 | – | inactive
OCCN1CCN(CCO)CC1 | – | inactive
C/C=C/C=C/CO | – | inactive
CC1CCC(NC(=O)N(CCCl)N=O)CC1 (stereo not drawn) | – | inactive
CC(=O)N[C@@H](CC(C)C)C(=O)O | – | inactive
Cc1cc(=O)oc2cc(O)cc(O)c12 | – | inactive
CCCCCCCC | – | inactive
CCOC(=O)c1c[nH]c2cc(OCC(C)C)c(OCC(C)C)cc2c1=O | – | inactive
CC(=O)Oc1cccc(C)c1 | – | inactive
CCC(=O)OC(=O)CC | – | inactive
O=C(O)CNC(=O)c1ccc([N+](=O)[O-])cc1 | – | inactive
CCC(=O)OC | 82.7 µM (active) | –
O=[N+]([O-])c1ccccc1Nc1ccccc1 | – | inactive
NC(CSCC(=O)O)C(=O)O (stereo not drawn) | – | inactive
CCN(CC)c1cccc(O)c1 | – | inactive
CCCCCC=CCC1CC(=O)OC1=O (stereo not drawn) | – | inactive

Molecule | AC50 | outcome
CC1CCc2cc(F)cc3c(=O)c(C(=O)O)cn1c23 (stereo not drawn) | – | inactive
CCOC(=O)COc1ccc2c(C)c(CCN(CC)CC)c(=O)oc2c1 | – | inactive
CCCCC | – | inactive
CC=CC(=O)CC | – | inactive
H-RKDVY-OH | – | inactive
CO/N=C(\C(=O)N[C@@H]1C(=O)N2C(C(=O)O)=CCS[C@H]12)c1csc(N)n1 | – | inactive
C#CCN(C)CCCOc1ccc(Cl)cc1Cl | – | inactive
CC(C(=O)O)c1ccc2c(c1)[nH]c1ccc(Cl)cc12 (stereo not drawn) | – | inactive
C=CCn1cc[n+](C)c1 | – | inactive
C[S+](CC[C@H](N)C(=O)O)C[C@H]1O[C@@H](n2cnc3c(N)ncnc32)[C@H](O)[C@@H]1O (stereo partly drawn) | – | inactive
O=C(O)c1cc(O)c2c(c1)[C@H]([C@H]1c3cc(C(=O)O)cc(O)c3C(=O)c3c(O[C@@H]4O[C@H](CO)[C@@H](O)[C@H](O)[C@H]4O)cccc31)c1cccc(O[C@@H]3O[C@H](CO)[C@@H](O)[C@H](O)[C@H]3O)c1C2=O | – | inactive
CC(C)(C)OCC1CO1 (stereo not drawn) | – | inactive
N=C(N=C(N)N)N1CCOCC1 | – | inactive
c1coc(Cn2cccc2)c1 | – | inactive
NCCCNCCCCNC(=O)C(O)NC(=O)CCCCCCN=C(N)N (stereo not drawn) | – | inactive
C=C(C)C1CC=C(C)C(O)C1 (stereo not drawn) | – | inactive
CC(C)[C@@H](N)C(=O)O | – | inactive
CCC1OCC(COc2ccc(Oc3ccccc3)cc2)O1 (stereo not drawn) | – | inactive
CN1C(=O)CC(c2ccccc2)C1=O (stereo not drawn) | – | inactive

Reference: PubChem BioAssay (EPA / NIEHS)
